Values joined by “and” are separate entries in the source; they are usually repeats but may differ in a detail not shown here. Equal entries are not always repeated. Inconclusive results are not listed. Where a call stands in place of a potency, no number is given. The source holds several records for some structures; these can differ, active in one and inactive in another. Active and inactive are the calls of the source. Unless noted, calls come from the whole dose curve.
Assay: qHTS assay to identify small molecule antagonists of the vitamin D receptor (VDR) signaling pathway - cell viability counter screen (AID 743225; active = well fitted cell-killing curve with a large enough effect in the repeat runs; note: nearly all actives have a fitted effect of over 50% in size)
Settings: VDR-bla HEK293T viability, CellTiter-Glo luminescence, 16 h; series mostly up to 61 µM
How it was run: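 Cytotoxicity toward the VDR-bla HEK 293T line was scored by ATP-based CellTiter-Glo luminescence, read in the wells already used for the beta-lactamase readout after 16 h compound treatment under 3 nM 1-alpha,25-dihydroxyvitamin D3 stimulation.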

Structure (SMILES) | Potency
COCCOCCOCCO | inactive
c1ccc2c(c1)ccc1ncccc12 | inactive
Cc1ccc(C(C)(C)C)cc1 | inactive
CCCCCCCCCCCCO | inactive
c1ccc2cc3ccccc3cc2c1 | inactive
CCO[Si](CCCNC(N)=O)(OCC)OCC | inactive
Cc1ccc(S(=O)(=O)NCl)cc1 | inactive
CCC/C=C/C=O | inactive
Cc1ccc(N)c([N+](=O)[O-])c1 | inactive
CC(C)(Oc1ccc(Cl)cc1)C(=O)O | inactive
CC/C=C\C/C=C\C/C=C\CCCCCCCC(=O)O | inactive
CNC[C@H](O)c1ccc(O)c(O)c1 | inactive
C1COCCN1 | inactive
Brc1nc2ccccc2s1 | inactive
CN(C)/N=N/c1nc[nH]c1C(N)=O | inactive
Cc1ccc(C)c(O)c1 | inactive
CCCCCCOCCOCCO | inactive
COC(=O)c1ccc(C)cc1 | inactive
COc1cc([C@H]2Oc3cc([C@H]4Oc5cc(O)cc(O)c5C(=O)[C@@H]4O)ccc3O[C@@H]2CO)ccc1O | inactive

Structure (SMILES) | Potency
NCCOCCO | inactive
C[C@]12C=CC(=O)C=C1CC[C@H]1[C@@H]3C[C@@H](O)[C@](O)(C(=O)CO)[C@@]3(C)C[C@H](O)[C@@]12F | inactive
O=S1(=O)CCCO1 | inactive
CC(=O)Nc1ccc2c(c1)Cc1cc(NC(C)=O)ccc1-2 | inactive
COc1ccc(C(=O)c2ccccc2O)c(O)c1 | inactive
CCCCCCC(C)O (stereo unspecified) | inactive
CC1(C)C(C=C(Cl)Cl)C1C(=O)OCc1cccc(Oc2ccccc2)c1 (stereo unspecified) | inactive
Nc1ccc(O)c(N)c1 | inactive
c1ccc2ncccc2c1 | inactive
NC[C@H](O)c1ccc(O)c(O)c1 | inactive
OC[C@@H](O)[C@@H](O[C@@H]1O[C@H](CO)[C@H](O)[C@H](O)[C@H]1O)[C@H](O)[C@@H](O)CO | inactive
Cc1ccc([N+](=O)[O-])c(C)c1 | inactive
Nc1cc(Cl)c(N)c(Cl)c1 | inactive
O=C(O)CCCC(=O)O | inactive
c1ccc2c(c1)ccc1cc3c(ccc4ccccc43)cc12 | inactive
COC(=O)C(C)Oc1ccc(Oc2ncc(C(F)(F)F)cc2Cl)cc1 (stereo unspecified) | inactive
C=CC(=O)OCCCC | inactive
CCC(=O)O[C@H]1[C@H](O[C@@H]2[C@@H](C)[C@H](O[C@H]3C[C@@](C)(OC)[C@@H](O)[C@H](C)O3)[C@@H](C)C(=O)O[C@H](CC)[C@@](C)(O)[C@H](O)[C@@H](C)C(=O)[C@H](C)C[C@@]2(C)O)O[C@H](C)C[C@@H]1N(C)C | inactive

Assay: qHTS assay to identify small molecule agonists of the NFkB signaling pathway - cell viability counter screen (AID 1159515); note: nearly all actives have a fitted effect of over 55% in size; note: potency is the fitted concentration of half-maximal effect
Settings: NFkB-bla ME-180 viability, CellTiter-Glo luminescence, 5 h; series mostly up to 61 µM
How it was run: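 Cells are seeded (2,000 NFkB-bla ME-180 per well), rested overnight, and dosed with DMSO-dissolved compounds for 5 hr at 37 C. Viability is then read by CellTiter-Glo luminescence after 30 min at room temperature.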

Structure (SMILES) | Potency
COCCOCCOCCO | inactive
c1ccc2c(c1)ccc1ncccc12 | inactive
Cc1ccc(C(C)(C)C)cc1 | inactive
CCCCCCCCCCCCO | inactive
c1ccc2cc3ccccc3cc2c1 | inactive
CCO[Si](CCCNC(N)=O)(OCC)OCC | inactive
Cc1ccc(S(=O)(=O)NCl)cc1 | inactive
CCC/C=C/C=O | inactive
Cc1ccc(N)c([N+](=O)[O-])c1 | inactive
CC(C)(Oc1ccc(Cl)cc1)C(=O)O | inactive
CC/C=C\C/C=C\C/C=C\CCCCCCCC(=O)O | inactive
CNC[C@H](O)c1ccc(O)c(O)c1 | inactive
C1COCCN1 | inactive
Brc1nc2ccccc2s1 | inactive
CN(C)/N=N/c1nc[nH]c1C(N)=O | inactive
Cc1ccc(C)c(O)c1 | inactive
CCCCCCOCCOCCO | inactive
COC(=O)c1ccc(C)cc1 | inactive
COc1cc([C@H]2Oc3cc([C@H]4Oc5cc(O)cc(O)c5C(=O)[C@@H]4O)ccc3O[C@@H]2CO)ccc1O | inactive
NCCOCCO | inactive

Structure (SMILES) | Potency
C[C@]12C=CC(=O)C=C1CC[C@H]1[C@@H]3C[C@@H](O)[C@](O)(C(=O)CO)[C@@]3(C)C[C@H](O)[C@@]12F | inactive
O=S1(=O)CCCO1 | inactive
CC(=O)Nc1ccc2c(c1)Cc1cc(NC(C)=O)ccc1-2 | inactive
COc1ccc(C(=O)c2ccccc2O)c(O)c1 | inactive
CCCCCCC(C)O (stereo unspecified) | inactive
CC1(C)C(C=C(Cl)Cl)C1C(=O)OCc1cccc(Oc2ccccc2)c1 (stereo unspecified) | inactive
Nc1ccc(O)c(N)c1 | inactive
c1ccc2ncccc2c1 | inactive
NC[C@H](O)c1ccc(O)c(O)c1 | inactive
OC[C@@H](O)[C@@H](O[C@@H]1O[C@H](CO)[C@H](O)[C@H](O)[C@H]1O)[C@H](O)[C@@H](O)CO | inactive
C=C[C@@]1(C)CC(=O)[C@]2(O)[C@@]3(C)[C@@H](O)CCC(C)(C)[C@@H]3[C@H](O)[C@H](OC(C)=O)[C@@]2(C)O1 | 24.5 µM (active) and 21.3 µM (active)
Cc1ccc([N+](=O)[O-])c(C)c1 | inactive
Clc1ccc(Sc2cc(Cl)c(Cl)cc2Cl)cc1 | inactive
Nc1cc(Cl)c(N)c(Cl)c1 | inactive
O=C(O)CCCC(=O)O | inactive
c1ccc2c(c1)ccc1cc3c(ccc4ccccc43)cc12 | inactive
COC(=O)C(C)Oc1ccc(Oc2ncc(C(F)(F)F)cc2Cl)cc1 (stereo unspecified) | inactive
C=CC(=O)OCCCC | inactive
CCC(=O)O[C@H]1[C@H](O[C@@H]2[C@@H](C)[C@H](O[C@H]3C[C@@](C)(OC)[C@@H](O)[C@H](C)O3)[C@@H](C)C(=O)O[C@H](CC)[C@@](C)(O)[C@H](O)[C@@H](C)C(=O)[C@H](C)C[C@@]2(C)O)O[C@H](C)C[C@@H]1N(C)C | 36.4 µM (active) and inactive
